Bioassay records from PubChem BioAssay.
Compounds with a hit are over-represented: about 3.5% of the library has one in this group of screens.
CRE-bla Fsk: Cell signaling CRE-BLA (Fsk stim); CHO CRE-bla reporter (cAMP response element driving beta-lactamase), forskolin EC10, beta-lactamase ratio; Potency, µM (top dose mostly 38.2 µM), without a hit: at the top dose activity change, negative = inhibition, usual class: activators; 2.5% of 71,000 active; active means well fitted activation curve with a large enough effect in the signal ratio, with a control signal flat, not every such curve was filed as active; inconclusive means small, poorly fitted or top-dose-only effect, or effect the other way, or a change in a side signal; the % refers to the signal ratio; further: % of control where 0% means no effect
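Modulation of forskolin signalling: compounds in titration series added with EC10 NKH 477 to CHO cells carrying a CRE-driven beta-lactamase reporter, 3 h, 37C. CCF4 FRET ratio (460/530 nm, ex 405 nm) gives %activity and AC50.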
TSHR ag: qHTS Assay for Agonists of the Thyroid Stimulating Hormone Receptor | AID 926, 2007 | 0.48% of 73,000 active | Thyrotropin receptor (Homo sapiens), P16473 | Potency, µM (titrated, usually from 57.1 µM), without a hit: at the top dose activation, hits mostly activators | HEK293-CNG-TSHR cells (CNG channel as cAMP sensor), membrane potential dye, cAMP; active means well fitted activation curve with a large enough effect in the main read-out, with a control signal flat, not every such curve was filed as active; inconclusive means small, poorly fitted or top-dose-only effect, or a change in a side signal; inactive means no such curve, though single readings can be large or run the other way; % of control where 0% means no effect;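 further: the control signal comes from parental cells without the receptor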
Target sequence (P16473 whole entry, looked up): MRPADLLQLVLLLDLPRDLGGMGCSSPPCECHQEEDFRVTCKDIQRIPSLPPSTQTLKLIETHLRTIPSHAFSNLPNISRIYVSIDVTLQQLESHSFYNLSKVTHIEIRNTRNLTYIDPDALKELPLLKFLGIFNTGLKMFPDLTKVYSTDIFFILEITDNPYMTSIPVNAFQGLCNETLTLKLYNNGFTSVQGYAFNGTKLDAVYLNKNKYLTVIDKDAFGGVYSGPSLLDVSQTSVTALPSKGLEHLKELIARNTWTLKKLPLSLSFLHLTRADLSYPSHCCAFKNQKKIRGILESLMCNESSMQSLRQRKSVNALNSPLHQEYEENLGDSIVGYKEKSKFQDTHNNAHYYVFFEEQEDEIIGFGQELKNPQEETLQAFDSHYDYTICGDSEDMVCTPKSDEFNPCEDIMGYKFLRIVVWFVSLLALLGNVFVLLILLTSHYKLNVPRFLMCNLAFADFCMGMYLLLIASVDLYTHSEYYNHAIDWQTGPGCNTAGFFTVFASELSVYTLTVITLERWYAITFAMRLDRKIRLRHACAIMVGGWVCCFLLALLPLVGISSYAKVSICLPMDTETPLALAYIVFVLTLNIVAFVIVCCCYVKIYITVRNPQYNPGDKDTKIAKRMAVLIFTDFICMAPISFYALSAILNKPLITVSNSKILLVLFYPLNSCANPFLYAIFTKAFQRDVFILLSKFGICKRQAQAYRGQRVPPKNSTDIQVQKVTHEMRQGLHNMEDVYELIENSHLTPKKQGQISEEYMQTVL
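cAMP rise detected as CNG-channel membrane depolarization by fluorescent dye (emission 590 nm), 30 min after compound, following 60 min dye loading containing 100 uM RO 20-1724 at room temperature. Cells: TSHR/CNG HEK 293, with parental CNG HEK 293 as control.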
Hsp90 Hop PPI: qHTS Assay for Disrupters of an Hsp90 Co-Chaperone Interaction; Hsp90 C-terminal peptide / TPR2A (Hop) interaction, human; AlphaScreen TPR2A-His6 binding biotin-Hsp90 C-terminal peptide; Potency, µM (highest dose often 57 µM), inactives show at the top dose activity change, negative = inhibition; AID 595, 2007; 0.44% of 71,000 active; active means well fitted curve in either direction with a large enough effect; inconclusive means small, poorly fitted or top-dose-only effect, or another doubt; further: on the % scale 0 is the no-effect control and ±100 the full control effect
IkB sig inh: IkB Signaling | Potency, µM (doses to about 57.1 µM), for the others: at the highest dose IkBa stabilization activation | AID 445, 2006 | 0.04% of 110,000 active | ABC-DLBCL IkBa-CBG/CBR dual luciferase ratio, 4 h; response scale: scaled: untreated 0%, proteasome inhibitor 100%; active means well fitted curve in the direction sought with a large enough effect in the signal ratio, not every such curve was filed as active; inconclusive means small, poorly fitted or top-dose-only effect, or a change in a side signal; the % refers to the signal ratio;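 further: the direction sought is a rising ratio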
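In this assay, an IκBα–CBG68 fusion accumulates when IKK-driven degradation is blocked; native CBR normalizes for cell number. OCI-Ly3 cells were treated 4 h with compound and doxycycline, then green and red light read after Chroma-Glo addition.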
HEK293 cAMP ctrl: qHTS Assay for Agonists of the Thyroid Stimulating Hormone Receptor: Activators of Intracellular cAMP Concentrations in Parental HEK 293. 2.5% of 73,000 active. parental HEK293 CNG cAMP sensor, membrane potential fluorescence. AID 938, 2007. Potency, µM (titrated, usually from 57.1 µM), inactives show at the highest dose activation, actives largely listed as activators; active means well fitted activation curve with a large enough effect; inconclusive means small, poorly fitted or top-dose-only effect; inactive means no such curve, though single readings can be large or run the other way; further: % of control where 0% means no effect; nearly all actives have a fitted effect of over 55% in size
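Parental HEK 293 cells stably expressing a modified CNG channel (no TSHR) report cAMP rise as membrane depolarization. Membrane potential dye with 100 uM RO 20-1724 was loaded for 60 min at room temperature, then compound added for 30 min; fluorescence read at 590 nm.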
* = called active by the depositor; ? = inconclusive; . = not tested or not shown; [ ] = dose if it differs, or a comment. Potency means the concentration at half of the fitted maximal effect.

SMILES | CRE-bla Fsk | TSHR ag | Hsp90 Hop PPI | IkB sig inh | HEK293 cAMP ctrl
O=C(Cn1cnc2c(nnn2-c2ccccc2)c1=O)NCCc1ccccc1 | 12.6µM* | -3.9% | 6.4% | 1.8% | 21.8%
Cc1ccc(Cl)cc1N1CCN(CCCNC(=O)C2COc3ccccc3C2)CC1 (stereo not drawn) | . | . | . | 2.6% | .
Cc1cccc(-c2nnc3sc(-c4ccccc4C)nn23)c1 | ? | ? | 0.3% | -1.5% | 31.6µM*
O=C(NC1CCCCC1)C(c1ccccc1F)N(Cc1ccco1)C(=O)Cn1nnc2ccccc21 (stereo not drawn) | ? | ? | -4.9% | 2.9% | 20µM*
Cc1cc(C)nc(NCCCc2ccccc2)n1 | 4.6% | 4.5% | 2.4% | 1.0% | 28.3%
O=C1CCc2cc(OCCCCc3nnnn3C3CCCCC3)ccc2N1 | ? | 25.1µM* | -4.0% | 0.8% | ?
CCCc1nc(NCc2ccco2)c(C#N)c2c1COC(C)(C)C2 | 12.6µM* | 6.3% | -4.2% | -2.7% | 6.0%
CCOc1cc(N2CCOCC2)c(OCC)cc1NC(=O)CN1C(=O)NC(Cc2ccccc2)C1=O (stereo not drawn) | 5.1% | 2.1% | -2.9% | -1.4% | 2.6%
COc1cc2cc(Oc3ccc4ccc(=O)oc4c3)c(=O)oc2cc1O | 25.1µM* | 3.6% | 0.3% | 1.6%[11.4 µM] | -8.2%
CCC(c1nnnn1Cc1cccs1)N1CCN(C2CCCC2)CC1 (stereo not drawn) | -2.0% | ? | -0.2% | 0.5% | 5.01µM*
COc1ccc(-n2c(SCC(=O)Nc3cc(C)cc(C)c3)nc3c(oc4ccccc43)c2=O)cc1 | . | . | . | 0.9% | .
CN(C)C(=O)c1ccc(-c2cncnc2NCCN2CCOCC2)cc1 | -2.2% | 0.3% | -0.2% | -0.9%[11.4 µM] | 5.8%
Clc1ccc(OCc2nn3c(-c4ccco4)nnc3s2)cc1 | ? | ? | -0.4% | ? | ?
CC(C)(C)NC(=O)c1ccccc1-c1nc(-c2ccccc2Cl)no1 | -29.6% | ? | ? | 1.7% | 15.8µM*
c1cncc(-c2nc(NCCN3CCOCC3)c3ccccc3n2)c1 | 10µM* | 4.3% | 0.5% | -7.6%[11.4 µM] | 0.3%
CCNc1ncc2nc(-c3cc(F)cc(F)c3)c(=O)n(C)c2n1 | ? | -2.5% | 14.6% | -5.9%[11.4 µM] | 11.0%
COCCN1C=C(C(=O)OC)C(c2ccc(OC)c(OC)c2)C(C(=O)OC)=C1 | ? | 0.2% | -0.4% | -2.0% | 6.2%
Cc1c(-c2ccc(F)cc2)nc(N)c(C#N)c1-c1ccco1 | 1.58µM* | 2.1% | 0.1% | -2.9% | 8.4%
COCCn1c(-c2cc(OC)c(OC)c(OC)c2)nc2oc3ccccc3c(=O)c2c1=O | 2µM* | -14.6% | -5.7% | -1.7% | -13.7%
O=C(NCc1ccccc1)c1ccc(Cn2c(=O)c3cccn3c3cccnc32)cc1 | . | . | . | -0.2% | .
CN(C)c1ncnc2ccc(-c3cccc(C#N)c3)cc12 | ? | 11.8% | -8.0% | -1.7%[11.4 µM] | 6.1%
O=c1c(O)c(-c2ccc(O)cc2)oc2ccc(O)cc12 | 22.1% | 5.1% | -1.4% | ? | -1.3%
CN1CCN(c2ncc3nc(-c4ccccc4)c(=O)n(C)c3n2)CC1 | ? | -2.3% | -2.0% | -2.4%[11.4 µM] | 21.6%
CCCCn1c(=NC(C)=O)c(C#N)cc2c(=O)n3cccc(C)c3nc21 | . | -3.3% | . | . | -8.3%
Cn1cccc1C(=O)N1CCC[C@@]2(CCN(c3ccncc3)C2)C1 | -1.9% | ? | -6.1% | 2.4%[11.4 µM] | 5.01µM*
SMILES | CRE-bla Fsk | TSHR ag | Hsp90 Hop PPI | IkB sig inh | HEK293 cAMP ctrl
CCN1CCN(Cc2c(O)ccc3c(C)c(-c4ccccc4)c(=O)oc23)CC1 | . | . | . | -4.0% | .
NC(N)=Nc1ccc(-c2ccc(N=C(N)N)cc2)cc1 | -3.6%[7.6 µM] | 0.5%[11.4 µM] | 0.3%[11 µM] | 0.2%[11.4 µM] | -1.3%[11.4 µM]
CCOC(=O)c1c(Nc2nc(C)c(C(=O)NC)s2)sc(C)c1C | 2.51µM* | 3.6% | 2.1% | 0.3% | -19.2%
O=C(c1c(Cl)nc2sccn12)N1CCN(c2cccc(Cl)c2)CC1 | ? | ? | -0.4% | ? | 31.6µM*
N#Cc1cccc(-c2nc(NCCN3CCOCC3)c3ccccc3n2)c1 | 10µM* | 0.0% | -3.9% | -10.3%[11.4 µM] | -3.2%
CN(C)c1ccccc1CN1CCCN(Cc2ccccc2N(C)C)C1c1ccncc1 | -7.2%[7.6 µM] | 13.5%[11.4 µM] | -1.9%[11 µM] | 2.8%[11.4 µM] | 13.3%[11.4 µM]
Cc1cc(C)nc(SC(C)C(=O)Nc2ccc(S(N)(=O)=O)cc2)n1 (stereo not drawn) | 21.3% | -7.3% | -5.4% | 0.0% | -2.1%
O=C(N/N=C1/C[C@@H](O)[C@@H](O)[C@@H]2[C@@H]3C(=O)N(C[C@@H]4CCCO4)C(=O)[C@H]3CC[C@H]12)OCc1ccccc1 | . | -3.5%[11.4 µM] | . | . | 3.3%[11.4 µM]
COc1ccc(OC)c(CNC(=O)CN2N=C(c3ccc(Cl)cc3)CCC2=O)c1 | . | . | . | 0.7% | .
COc1ccc(-c2c3c(=O)n(C)c(=O)n(C)c3cn2-c2cc(OC)ccc2OC)cc1 | ? | 25.1µM* | -12.7% | -2.3% | 13.6%
Cc1nc2cnc(N3CCOCC3)nc2n(Cc2cccs2)c1=O | 2.51µM* | 4.4% | -2.1% | 2.7%[11.4 µM] | 9.5%
Cc1c(O)ccc2c3c(c(=O)oc12)CCC(C)C3 (stereo not drawn) | 3.16µM* | 20.7% | -4.5% | ? | 13.3%
O=C1c2ccccc2-c2cc([N+](=O)[O-])c([N+](=O)[O-])cc21 | 20.3%[7.6 µM] | -32.0%[11.4 µM] | -25.8%[11 µM] | 3.98µM* | -22.1%[11.4 µM]
CCOC(=O)c1oc2ccccc2c1NC(=O)c1cccc(OC)c1 | 3.16µM* | ? | ? | 2.4% | 31.6µM*
CC(C)CN1CC[C@@]2(CCCN(C(=O)c3cc(C(F)(F)F)cc(C(F)(F)F)c3)C2)C1 | -9.4% | 4.4% | -1.2% | 6.0%[11.4 µM] | 12.3%
CCOC(=O)c1c(NC(=O)c2cc(C)on2)sc(C)c1C | . | . | . | -0.2% | .
CCCCNc1nc(C)nc2c1nc(-c1ccccc1)n2CCN1CCCCC1 | ? | ? | -7.4% | . | 12.6µM*
O=c1[nH]c(C(F)(F)F)nc2c1nnn2Cc1ccccc1F | -3.1% | ? | 1.8% | 0.5% | 25.1µM*
N#Cc1nc(COc2ccccc2)oc1N1CCOCC1 | 3.3% | 7.2% | -10.7% | 0.5% | 1.5%
Cc1ccc(SCCNS(=O)(=O)c2ccc(F)cc2)cc1 | ? | 1µM* | -1.8%[11 µM] | -0.1% | 18.2%[11.4 µM]
N#Cc1cccc(-c2nc3cnc(N4CCOCC4)nc3n(C3CC3)c2=O)c1 | 2µM* | 0.6% | -3.7% | 1.8%[11.4 µM] | 5.7%
Cc1nc(NC(C)c2ccccc2)c2oc3ccccc3c2n1 (stereo not drawn) | ? | ? | 1.9% | 15.3% | 15.8µM*
Cc1cc(N2CCC(C)CC2)n2nc(C)c(-c3ccccc3)c2n1 | 9.4% | -3.8%[11.4 µM] | 6.5% | 0.6% | -2.6%
COc1ccc(OC)c(NC(=O)CSCc2cnn(-c3ccccc3)c2-n2cccc2)c1 | ? | ? | 4.8% | ? | 25.1µM*
C1CCN(CC[C@@H]2CCCCN2)CC1 | 4.7%[7.6 µM] | -0.2%[11.4 µM] | -0.9%[11 µM] | 0.0%[11.4 µM] | 4.6%[11.4 µM]
